These results are taken from PubChem BioAssay AID1076 (NMMLSC, 2008).

Calls of active or inactive are those of the source.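 The calls were made as follows: active = cell event count below 40, meaning activity score above 60 where score is 100 minus count; inactive = the rest.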

This assay in a line: cytotoxicity in LNCaP prostate cells – cell-based, cell event count, single point, cytotoxicity control for prostate differentiation activator project, confirmation (AID 1076).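 Also: counts scatter-gated live cells after medium removal discards detached dead cells.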 As to conditions: LNCaP cell loss, flow cytometry event count, 4 d, stronger effect = lower value. A general note: Flow cytometry measures light scatter and fluorescence of single cells or particles in a stream.

For the molecule `CCOC(=O)N1CCC(=C2c3ccc(Cl)cc3CCc3cccnc32)CC1`, the cell event count was 7 (inactive) (at 100 µM) and 192 (event count, at 10 µM).

On to `CN(C)c1ccc(-c2nn3c(-c4ccc(Cl)cc4Cl)nnc3s2)cc1`, for which the cell event count is 6 (active) (at 100 µM) and 65.5 (event count, at 10 µM).

Turning to `COc1ccc(CC(=O)Nc2ccc(-c3nnc(-c4ccc(C)cc4)o3)cc2)cc1`, the cell event count reads like this: (at 100 µM) 24 (inactive); (event count, at 10 µM) 112.

With `COc1ccc(S(=O)(=O)CCC(=O)O)cc1`, the cell event count runs as follows: (at 100 µM) 153 (inactive); (event count, at 10 µM) 47.

As to `CN1CCN(CC(=O)Nc2ccc(Cl)cc2Cl)CC1`, the cell event count was 117 (inactive) (at 100 µM) and 198 (event count, at 10 µM).

For `CN1CCN(CCCNC(=O)c2cc3c(-c4ccc(Cl)cc4)nn(C)c3s2)CC1`, the cell event count (at 100 µM) was 7 (inactive) and the cell event count (event count, at 10 µM) is 146.

As to `O=C(CCn1c(=O)[nH]c2ccccc2c1=O)NCCCN1CCN(c2cccc(Cl)c2)CC1`, the cell event count was 14 (inactive) (at 100 µM) and 354 (event count, at 10 µM).

On to `COc1ccc(N2CCN(CCCNC(=O)CC3Oc4ccc(C)cc4NC3=O)CC2)cc1` (centres undefined), for which the cell event count runs as follows: (at 100 µM) 290 (inactive); (event count, at 10 µM) 140.

On to `COc1ccccc1N1CCN(Cc2cc(Br)c(O)c3ncccc23)CC1`, for which the cell event count was 17 (active) (at 100 µM) and 35.5 (event count, at 10 µM).

For `CCN(CCNC(=O)C1CCCN(Cc2nc(-c3ccc(OC)cc3)oc2C)C1)c1ccccc1` (centres undefined), the cell event count is 18 (inactive) (at 100 µM) and 146 (event count, at 10 µM).

As for `CCOC(=O)c1[nH]c(C)c(C(=O)NC2CCCCCC2)c1C`, the cell event count was 63 (inactive) (at 100 µM) and 112 (event count, at 10 µM).

`COc1ccc(Cl)c(N2CCN(CCCNC(=O)Nc3ccc(C)cc3)CC2)c1`: the cell event count by setting is: (at 100 µM) 19 (inactive); (event count, at 10 µM) 128.

As to `Cc1cc(C)nc(N2CCC(C(=O)Nc3ccc(Oc4ccccc4)cc3)CC2)n1`, the cell event count is 145 (inactive) (at 100 µM) and 398 (event count, at 10 µM).

For the molecule `Cc1ccc(-c2noc(CCC(=O)NCCCN3CCN(c4ccc(F)cc4)CC3)n2)cc1`, the cell event count by setting is: (at 100 µM) 14 (inactive); (event count, at 10 µM) 98.

For `COc1ccc(N2CCN(c3oc(COc4ccccc4Cl)nc3C#N)CC2)cc1`, the cell event count (at 100 µM) was 214 (inactive) and the cell event count (event count, at 10 µM) was determined as 172.

As for `Cc1ccccc1OCc1nc(-c2ccc(NC(=O)c3ccc4c(c3)OCO4)cc2)no1`, the cell event count reads like this: (at 100 µM) 31 (inactive); (event count, at 10 µM) 154.

On to `Cc1ccc(CNc2nc3ccccc3n3nnnc23)cc1`, for which the cell event count was 245 (inactive) (at 100 µM) and 196 (event count, at 10 µM).

For the molecule `Cc1cc(=O)n2nc(N3CCCC(C(=O)NCCCN4CCc5ccccc5C4)C3)sc2n1` (centres undefined), the cell event count is, setting by setting: (at 100 µM) 259 (inactive); (event count, at 10 µM) 146.

In the case of `Cc1ccc(NC(=O)CCNS(=O)(=O)c2ccc3c(c2)oc(=O)n3C)c(C)c1`, the cell event count reads like this: (at 100 µM) 350 (inactive); (event count, at 10 µM) 129.

Consider `CCC(CC)C(=O)Nc1cccc(C(=O)NCc2ccco2)c1`, for which the cell event count (at 100 µM) is 220 (inactive) and the cell event count (event count, at 10 µM) was 155.

Consider `Cc1ccc2c(c1)-c1c(cnn1CC(=O)Nc1ccccc1N1CCN(C)CC1)CO2`, for which the cell event count runs as follows: (at 100 µM) 73 (inactive); (event count, at 10 µM) 142.

For `COc1ccc(-c2noc(CCC(=O)NCCCN3CCC(C)CC3)n2)cc1`, the cell event count (at 100 µM) was 63 (inactive) and the cell event count (event count, at 10 µM) came out at 136.

For `CC1CCCCN1CCNC(=O)c1cc2c(-c3ccccc3F)nn(C)c2s1` (centres undefined), the cell event count was 255 (inactive) (at 100 µM) and 384 (event count, at 10 µM).

Take `Cn1c(=O)n(C)c2cc(CN3C(=O)OC(C)(C)C3(C)O)ccc21` (centres undefined): the cell event count by setting is: (at 100 µM) 211 (inactive); (event count, at 10 µM) 145.

For `CCOC(=O)Cn1nc(-c2ccc(Cl)cc2)cc1N`, the cell event count is, setting by setting: (at 100 µM) 70 (inactive); (event count, at 10 µM) 22.

As for `Cc1ccccc1-c1nc(CN2CCCC(C(=O)NCCCN3CCOCC3)C2)c(C)o1` (centres undefined), the cell event count runs as follows: (at 100 µM) 145 (inactive); (event count, at 10 µM) 175.

Regarding `CCN(CCCNS(=O)(=O)c1ccc2c(c1)oc(=O)n2C)c1cccc(C)c1`, the cell event count is 27 (inactive) (at 100 µM) and 151 (event count, at 10 µM).

In the case of `CCOC(=O)N1CCN(C(=O)CCc2c(C)nc3c(c(C)nn3-c3ccc(C)c(C)c3)c2C)CC1`, the cell event count is, setting by setting: (at 100 µM) 5 (inactive); (event count, at 10 µM) 222.

Take `Cc1ccc(S(=O)(=O)NCCCCC(NC(=O)OC(C)(C)C)C(=O)O)cc1` (centres undefined) (tested in a mixture with another compound): the cell event count (at 100 µM) was 203 (inactive) and the cell event count (event count, at 10 µM) stood at 138.

On to `Cc1ccc(C)c(N2CCN(CCCNC(=O)Cn3cc4c(n3)CCC(C)C4)CC2)c1` (centres undefined), for which the cell event count is, setting by setting: (at 100 µM) 5 (inactive); (event count, at 10 µM) 276.

In the case of `COc1ccc(-c2oc3ncn(CCN4CCOCC4)c(=N)c3c2-c2ccc(OC)cc2)cc1`, the cell event count is, setting by setting: (at 100 µM) 26 (inactive); (event count, at 10 µM) 237.

Take `C=C(C)Cn1c(-c2ccccc2)nc2ccccc21`: the cell event count was 16 (inactive) (at 100 µM) and 106 (event count, at 10 µM).
